From PubChem BioAssay (EPA / NIEHS)
Inconclusive results are not listed. Active and inactive are the calls of the source. How the source made its calls, unless noted: active means hit-call score of the fitted dose curve at least 0.9, where 1 is the maximum; inactive means score below 0.9.

Columns and labels:
[1] = read-out: Monocyte Chemoattractant Protein-1 (MCP1), CCL2 (gene 6347); experiment: BSK_SAg_MCP1: BioMAP Diversity Plus: SAg Assay for Monocyte Chemoattractant Protein-1 (MCP1) Biomarker Activity (AID 2283090); conditions: primary human HUVEC with PBMC; actives raise or lower the signal
Method in brief: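 MCP-1 levels in the endothelial–PBMC SAg co-culture were quantified by ELISA at 24 h post-dosing; both increases and decreases versus DMSO scored. Cytotoxicity monitored by SRB total protein in parallel cultures.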

[2] = read-out: E-selectin (Homo sapiens) (UniProt P16581); experiment: BSK_SAg_Eselectin: BioMAP Diversity Plus: SAg Assay for Eselectin Biomarker Activity (AID 2283091); conditions: primary human HUVEC with PBMC; actives raise or lower the signal
Method in brief: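 Human umbilical vein endothelial cells co-cultured with peripheral blood mononuclear cells, SAg system. E-selectin is measured by ELISA 24 h after dosing and fitted bidirectionally against DMSO. Cytotoxicity is checked by SRB staining of parallel cultures.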

[3] = read-out: Monokine induced gamma interferon (MIG), CXCL9 (gene 4283); experiment: BSK_SAg_MIG: BioMAP Diversity Plus: SAg Assay for Monokine induced gamma interferon (MIG) Biomarker Activity (AID 2283092); conditions: primary human HUVEC with PBMC; actives raise or lower the signal
Method in brief: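 Values reflect bidirectional fitting of ELISA-measured MIG against DMSO vehicle, taken 24 h after dosing of a co-culture of human umbilical vein endothelial cells and peripheral blood mononuclear cells.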

[4] = BSK_SAg_PBMCCytotoxicity: PBMC Cytotoxicity Assessment in the BioMAP Diversity Plus: SAg Assay (AID 2283093); conditions: primary human HUVEC with PBMC;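 further: PBMC viability measured as Alamar Blue reduction fluorescence at 546/580 nm; fitted both ways against DMSO so a hit may be loss or gain of signal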;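 on AC50: PBMC superantigen activated with SEB plus TSST-1 one hour after compound addition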
Method in brief: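 Human umbilical vein endothelial cells co-cultured with PBMC; PBMC (75,000/well) pre-treated with compound 1 h, then activated with SEB and TSST-1 (20 ng/mL final each) for 90 h. Alamar Blue added 6 h, fluorescence 546/580 nm; bidirectional fit versus DMSO.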

[5] = BSK_SAg_Proliferation: Cell Proliferation Assessment in the BioMAP Diversity Plus: SAg Assay (AID 2283095); conditions: primary human HUVEC with PBMC
Method in brief: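 Human umbilical vein endothelial cells co-cultured with PBMC; sulforhodamine B total-protein staining (0.1% SRB after 10% TCA fixation, absorbance 560 nm) at 96 h in sub-confluent culture. Fitted bidirectionally against DMSO.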

[6] = BSK_SAg_SRB: Viability Assessment in the BioMAP Diversity Plus: SAg Assay (AID 2283096); conditions: primary human HUVEC with PBMC;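 further: cells read one day after compound addition; hits may be either gain or loss of signal compared with DMSO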
Method in brief: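 Endothelial/PBMC primary human co-culture; compound 24 h; fix 10% TCA, stain 0.1% SRB, A560; protein content as cytotoxicity proxy; bidirectional curve fit, DMSO = baseline.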

[7] = read-out: Interleukin-8 (IL8), CXCL8 (gene 3576); experiment: BSK_SAg_IL8: BioMAP Diversity Plus: SAg Assay for Interleukin-8 (IL8) Biomarker Activity (AID 2283094); conditions: primary human HUVEC with PBMC; actives raise or lower the signal
Method in brief: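 Human umbilical vein endothelial cells co-cultured with PBMC, stimulated with superantigen; IL-8 measured by ELISA 24 h after chemical dosing. Bidirectional fitting versus DMSO; SRB staining in parallel cultures tracks cytotoxicity.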

[8] = biological target: human AKT serine/threonine Kinase 1 (AKT1), AKT1 (gene 207) (UniProt P31749); experiment: NVS_ENZ_hAKT1: NovaScreen (NVS) Enzymatic Assay for human AKT serine/threonine Kinase 1 (AKT1) (AID 2283138; active means hit-call score of the fitted dose curve at least 0.9, where 1 is the maximum)
Chain of human AKT serine/threonine Kinase 1 (AKT1), AKT1 (gene 207) (P31749 whole entry, looked up): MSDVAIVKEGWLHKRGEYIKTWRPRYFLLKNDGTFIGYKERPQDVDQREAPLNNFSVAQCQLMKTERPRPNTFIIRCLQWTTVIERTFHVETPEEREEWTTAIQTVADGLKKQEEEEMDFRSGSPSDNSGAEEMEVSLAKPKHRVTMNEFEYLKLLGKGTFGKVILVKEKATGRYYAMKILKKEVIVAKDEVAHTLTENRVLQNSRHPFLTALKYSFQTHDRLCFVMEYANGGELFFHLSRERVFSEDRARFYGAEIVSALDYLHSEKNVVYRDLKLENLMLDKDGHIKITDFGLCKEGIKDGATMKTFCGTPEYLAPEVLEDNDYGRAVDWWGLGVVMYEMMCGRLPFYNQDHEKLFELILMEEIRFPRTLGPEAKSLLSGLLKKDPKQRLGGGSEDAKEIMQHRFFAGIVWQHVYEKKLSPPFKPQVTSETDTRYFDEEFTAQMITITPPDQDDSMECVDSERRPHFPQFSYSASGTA
Method in brief: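 Recombinant human AKT1 with a specific substrate, product separated by electrophoretic mobility shift, read after 1 h. Compounds at 25 uM in duplicate, then concentration-response up to 50 uM for hits; inhibition relative to DMSO.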

[9] = biological target: human CYP2B6, CYP2B6 (gene 1555) (UniProt P20813); experiment: NVS_ADME_hCYP2B6: NovaScreen (NVS) CYP450-related Enzyme Activity (ADME) Assay for human CYP2B6 (AID 2283101; active means hit-call score of the fitted dose curve at least 0.9, where 1 is the maximum)
Chain of human CYP2B6, CYP2B6 (gene 1555) (P20813 whole entry, looked up): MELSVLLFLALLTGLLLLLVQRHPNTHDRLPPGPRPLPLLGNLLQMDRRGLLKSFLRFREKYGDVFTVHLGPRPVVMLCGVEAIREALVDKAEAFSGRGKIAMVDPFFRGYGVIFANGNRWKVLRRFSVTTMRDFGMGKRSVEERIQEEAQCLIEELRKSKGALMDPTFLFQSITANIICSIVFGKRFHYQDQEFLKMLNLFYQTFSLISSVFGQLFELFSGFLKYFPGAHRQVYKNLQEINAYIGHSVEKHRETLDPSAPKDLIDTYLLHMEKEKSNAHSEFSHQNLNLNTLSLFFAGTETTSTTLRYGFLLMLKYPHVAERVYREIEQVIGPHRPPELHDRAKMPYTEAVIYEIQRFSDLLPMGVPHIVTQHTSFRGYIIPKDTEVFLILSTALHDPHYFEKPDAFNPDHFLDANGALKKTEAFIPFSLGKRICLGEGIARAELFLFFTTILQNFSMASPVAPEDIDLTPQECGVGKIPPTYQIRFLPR
Method in brief: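 Compounds were first screened in duplicate at 10 uM against recombinant enzyme, with the fluorescent product measured after 1 hour. Active compounds were retested over a concentration series. Loss of fluorescence versus acetonitrile control was scored as reduced enzyme activity.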

[10] = biological target: human CYP1A2, CYP1A2 (gene 1544) (UniProt P05177); experiment: NVS_ADME_hCYP1A2: NovaScreen (NVS) CYP450-related Enzyme Activity (ADME) Assay for human CYP1A2 (AID 2283102; active means hit-call score of the fitted dose curve at least 0.9, where 1 is the maximum)
Chain of human CYP1A2, CYP1A2 (gene 1544) (P05177 whole entry, looked up): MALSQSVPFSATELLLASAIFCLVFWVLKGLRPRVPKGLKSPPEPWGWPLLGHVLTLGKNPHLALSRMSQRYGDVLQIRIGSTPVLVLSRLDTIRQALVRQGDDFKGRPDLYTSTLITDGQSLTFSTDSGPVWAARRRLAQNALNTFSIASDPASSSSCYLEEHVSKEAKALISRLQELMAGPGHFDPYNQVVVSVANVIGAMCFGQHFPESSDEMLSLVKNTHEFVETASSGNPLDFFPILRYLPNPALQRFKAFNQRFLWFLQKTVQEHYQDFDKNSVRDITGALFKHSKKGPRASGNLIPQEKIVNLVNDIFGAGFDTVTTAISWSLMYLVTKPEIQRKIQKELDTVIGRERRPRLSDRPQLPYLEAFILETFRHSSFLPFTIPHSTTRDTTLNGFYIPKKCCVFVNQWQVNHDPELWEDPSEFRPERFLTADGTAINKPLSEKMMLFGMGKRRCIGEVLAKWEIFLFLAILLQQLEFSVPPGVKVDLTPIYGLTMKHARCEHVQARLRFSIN
Method in brief: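 Recombinant human CYP1A2 from insect cells, cell-free, fluorogenic substrate; read 0.5 h after dosing with loss of fluorescence signal indicating inhibition. Primary screen in duplicate at 10 uM, acetonitrile as negative control.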

[11] = biological target: human CYP2D6, CYP2D6 (gene 1565) (UniProt P10635); experiment: NVS_ADME_hCYP2D6: NovaScreen (NVS) CYP450-related Enzyme Activity (ADME) Assay for human CYP2D6 (AID 2283107; active means hit-call score of the fitted dose curve at least 0.9, where 1 is the maximum)
Chain of human CYP2D6, CYP2D6 (gene 1565) (P10635 whole entry, looked up): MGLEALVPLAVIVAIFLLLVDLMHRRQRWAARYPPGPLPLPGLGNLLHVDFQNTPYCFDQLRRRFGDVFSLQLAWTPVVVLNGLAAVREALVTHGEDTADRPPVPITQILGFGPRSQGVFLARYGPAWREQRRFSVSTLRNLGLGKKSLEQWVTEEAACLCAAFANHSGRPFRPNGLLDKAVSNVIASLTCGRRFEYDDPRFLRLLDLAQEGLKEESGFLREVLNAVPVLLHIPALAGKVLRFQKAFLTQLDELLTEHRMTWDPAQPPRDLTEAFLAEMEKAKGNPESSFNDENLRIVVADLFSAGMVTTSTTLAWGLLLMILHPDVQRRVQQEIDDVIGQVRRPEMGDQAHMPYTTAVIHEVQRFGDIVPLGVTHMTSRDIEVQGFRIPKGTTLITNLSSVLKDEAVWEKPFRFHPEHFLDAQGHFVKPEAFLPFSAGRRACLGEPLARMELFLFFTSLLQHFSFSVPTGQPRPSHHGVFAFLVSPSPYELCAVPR
Method in brief: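 Cell-free assay using recombinant human CYP2D6 expressed in insect cells, with a fluorogenic substrate read after 1 h. Primary screen in duplicate at 10 uM; actives followed up in concentration series. Loss of signal fitted relative to acetonitrile.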

[12] = biological target: human CYP2C9, CYP2C9 (gene 1559) (UniProt P11712); experiment: NVS_ADME_hCYP2C9: NovaScreen (NVS) CYP450-related Enzyme Activity (ADME) Assay for human CYP2C9 (AID 2283108; active means hit-call score of the fitted dose curve at least 0.9, where 1 is the maximum)
Chain of human CYP2C9, CYP2C9 (gene 1559) (P11712 whole entry, looked up): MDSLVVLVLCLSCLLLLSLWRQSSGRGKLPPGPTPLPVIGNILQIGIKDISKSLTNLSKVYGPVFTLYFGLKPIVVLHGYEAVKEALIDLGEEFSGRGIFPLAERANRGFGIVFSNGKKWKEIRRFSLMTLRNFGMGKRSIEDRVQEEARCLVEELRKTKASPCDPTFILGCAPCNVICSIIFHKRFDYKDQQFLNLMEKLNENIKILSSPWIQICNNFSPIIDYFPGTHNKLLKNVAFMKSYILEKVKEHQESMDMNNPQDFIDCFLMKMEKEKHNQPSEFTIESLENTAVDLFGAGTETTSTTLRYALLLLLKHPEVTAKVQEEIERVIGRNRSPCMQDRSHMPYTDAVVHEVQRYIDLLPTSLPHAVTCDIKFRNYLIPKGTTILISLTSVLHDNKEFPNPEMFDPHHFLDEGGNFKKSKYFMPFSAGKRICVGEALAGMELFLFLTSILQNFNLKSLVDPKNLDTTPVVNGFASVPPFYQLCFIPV
Method in brief: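 Cell-free assay of recombinant human CYP2C9 produced in Sf9 cells, with enzyme activity read by fluorescence intensity 0.75 h after compound addition. Loss of signal versus an acetonitrile negative control indicates inhibition. Primary screen used 10 uM in duplicate; actives were retested in concentration series.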

[13] = biological target: Cytochrome P450 2C19 (Homo sapiens) (UniProt P33261); experiment: NVS_ADME_hCYP2C19: NovaScreen (NVS) CYP450-related Enzyme Activity (ADME) Assay for human CYP2C19 (AID 2283113; active means hit-call score of the fitted dose curve at least 0.9, where 1 is the maximum;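 further: potency for inhibition seen as loss of fluorescent signal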)
Method in brief: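 Cell-free recombinant human CYP2C19 from insect cells, fluorescent substrate; activity read by fluorescence intensity 1 h after dosing. Primary screen in duplicate at 10 uM; actives retested in concentration series. Signal loss versus acetonitrile negative control.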

[14] = biological target: human Caspase 5 (CASP5), CASP5 (gene 838) (UniProt P51878); experiment: NVS_ENZ_hCASP5: NovaScreen (NVS) Enzymatic Assay for human Caspase 5 (CASP5) (AID 2283137; active means hit-call score of the fitted dose curve at least 0.9, where 1 is the maximum)
Chain of human Caspase 5 (CASP5), CASP5 (gene 838) (P51878 whole entry, looked up): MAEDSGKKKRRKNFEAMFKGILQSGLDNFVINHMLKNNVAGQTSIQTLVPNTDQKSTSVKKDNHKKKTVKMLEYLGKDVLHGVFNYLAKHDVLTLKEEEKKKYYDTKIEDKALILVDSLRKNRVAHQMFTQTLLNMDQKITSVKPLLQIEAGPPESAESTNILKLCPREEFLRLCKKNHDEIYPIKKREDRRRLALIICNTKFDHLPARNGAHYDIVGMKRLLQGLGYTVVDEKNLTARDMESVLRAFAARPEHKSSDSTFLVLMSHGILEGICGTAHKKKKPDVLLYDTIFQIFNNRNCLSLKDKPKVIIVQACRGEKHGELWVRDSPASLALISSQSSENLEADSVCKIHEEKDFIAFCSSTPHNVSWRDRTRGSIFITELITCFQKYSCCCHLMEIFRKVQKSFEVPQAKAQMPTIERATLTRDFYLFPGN
Method in brief: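 Recombinant human caspase 5 expressed in E. coli, fluorogenic substrate, fluorescence read 2 h after dosing. Single-point 25 uM duplicate screen, then concentration-response to maximum 50 uM for actives; DMSO baseline.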

[15] = biological target: Caspase-3 (Homo sapiens) (UniProt P42574); experiment: NVS_ENZ_hCASP3: NovaScreen (NVS) Enzymatic Assay for human Caspase 3 (CASP3) (AID 2283139; active means hit-call score of the fitted dose curve at least 0.9, where 1 is the maximum)
Chain of Caspase-3 (Homo sapiens) (P42574 whole entry, looked up): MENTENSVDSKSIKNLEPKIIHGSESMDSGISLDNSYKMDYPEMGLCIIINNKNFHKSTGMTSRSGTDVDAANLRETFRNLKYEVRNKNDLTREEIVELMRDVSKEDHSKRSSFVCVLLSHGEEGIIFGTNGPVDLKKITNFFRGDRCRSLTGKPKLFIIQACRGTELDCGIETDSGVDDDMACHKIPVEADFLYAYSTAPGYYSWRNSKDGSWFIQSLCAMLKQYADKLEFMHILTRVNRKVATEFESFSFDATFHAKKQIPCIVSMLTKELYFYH
Method in brief: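 Recombinant human caspase-3 from E. coli with a fluorogenic substrate, read by fluorescence 1 h after dosing. Primary screen in duplicate at 25 uM. Actives (for example ≥30% inhibition) rerun as concentration-response up to 50 uM.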

Measured: AC50

Chain of E-selectin (Homo sapiens) (P16581 whole entry, looked up): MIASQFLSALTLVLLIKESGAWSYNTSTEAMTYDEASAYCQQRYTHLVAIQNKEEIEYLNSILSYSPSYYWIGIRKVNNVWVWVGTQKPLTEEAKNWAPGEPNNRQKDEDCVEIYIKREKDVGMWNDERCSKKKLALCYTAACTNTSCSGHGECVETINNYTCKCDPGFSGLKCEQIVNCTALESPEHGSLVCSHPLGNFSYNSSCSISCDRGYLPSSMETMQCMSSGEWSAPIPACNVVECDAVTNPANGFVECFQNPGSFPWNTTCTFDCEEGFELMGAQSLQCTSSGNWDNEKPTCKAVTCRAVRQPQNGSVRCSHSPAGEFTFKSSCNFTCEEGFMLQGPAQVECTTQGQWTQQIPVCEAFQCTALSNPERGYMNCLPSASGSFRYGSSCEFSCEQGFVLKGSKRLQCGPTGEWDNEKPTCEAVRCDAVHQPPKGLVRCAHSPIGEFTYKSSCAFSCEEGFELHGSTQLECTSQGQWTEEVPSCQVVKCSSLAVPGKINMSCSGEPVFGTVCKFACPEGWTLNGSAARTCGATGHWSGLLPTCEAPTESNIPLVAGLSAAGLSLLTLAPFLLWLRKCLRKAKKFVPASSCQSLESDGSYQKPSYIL

Cc1nc(C)nc(N2C[C@@H](C)N(c3ccnc([C@@H](C)O)n3)[C@@H](C)C2)n1
inactive: [1] | [2] | [3] | [4] | [5] | [6]

CCCCCCCCCCC
inactive: [1] | [2] | [3] | [4] | [7] | [5] | [6]

O=C(O)CCCCC(=O)O
inactive: [1] | [2] | [3] | [4] | [5] | [6]

CCCCc1ccc2c(n1)[C@@H](c1ccc(OC)cc1C[C@H](C)C(=O)O)[C@H](C(=O)O)[C@H]2c1ccc2c(c1)OCO2
inactive: [1] | [2] | [3] | [4] | [5] | [6]

CCCCCC(=O)O
inactive: [1] | [2] | [3] | [4] | [7] | [5] | [6] | [8]

CCOC(=O)CCC(=O)OCC
active: [13] 15.4 µM
not listed: [8] | [14] | [15]
inactive: all other assays above

CCNc1cccc(C)c1
inactive: [1] | [2] | [3] | [4] | [7] | [5] | [6]

c1cc(-c2ccncc2)ccn1
inactive: [1] | [2] | [3] | [4] | [5] | [6]

Cc1ccccc1Cl
inactive: [1] | [2] | [3] | [4] | [7] | [5] | [6]

CC(=O)OCCOCCOCCOC(C)=O
inactive: [1] | [2] | [3] | [4] | [7] | [5] | [6]

Cc1oc(-c2ccccc2)nc1CCOc1cccc2c1ccn2CCC(=O)O
inactive: [1] | [2] | [3] | [4] | [5] | [6]

CCCCCCCCCCCCCCCCCC(=O)O
inactive: [1] | [2] | [3] | [7] | [6]
active: [4] 26.7 µM | [5] 24.1 µM | [14] 0.719 µM

Cc1cc(NC(=O)C(=O)O)cc(C)c1Oc1ccc(O)c2c1CCC2
inactive: [1] | [2] | [3] | [4] | [7] | [5] | [6]

CC(CO)OC(C)CO (stereo unspecified) (tested in a mixture with another compound)
inactive: [1] | [2] | [3] | [4] | [5] | [6]

O=c1[nH]cc(F)c(=O)[nH]1
active: [5] 2.48 µM
inactive: [1] | [2] | [3] | [4] | [7] | [6]

CC(=O)C(C)=CC1C(C)=CCCC1(C)C (stereo unspecified)
inactive: [1] | [2] | [3] | [4] | [7] | [5] | [6] | [8]

Nc1ccc(S(=O)(=O)c2ccc(N)cc2)cc1
inactive: [1] | [2] | [3] | [4] | [5] | [6]

CCCCCCOCCO
inactive: [1] | [2] | [3] | [4] | [7] | [5] | [6] | [8]

CC=Cc1ccc(O)c(OC)c1
not listed: [8] | [10] | [11] | [13] | [14] | [15]
inactive: all other assays above

CCCCC(CC)COC(=O)CC(C(=O)OCC(CC)CCCC)S(=O)(=O)O (stereo unspecified)
active: [1] 33 µM | [2] 34.1 µM | [3] 38 µM | [4] 34.8 µM | [7] 33.6 µM | [5] 32.5 µM | [6] 36.2 µM | [12] 3.5 µM | [13] 4.49 µM | [14] 15.2 µM

COc1cc(S(=O)(=O)O)c(C)cc1N=Nc1c(O)ccc2cc(S(=O)(=O)O)ccc12
inactive: [1] | [2] | [3] | [4] | [7] | [5] | [6]
active: [14] 19.9 µM | [15] 15.3 µM
